Screens (PubChem)
Rows were chosen to be rich in hits. Some 1.1% of all compounds tested hit in one or more screens of this group.
AGP1-GFP MLPCN: modulators of TOR pathway AGP1-GFP in S. cerevisiae; S. cerevisiae AGP1-GFP multiplex flow cytometry, 3 h; GFP as percent of DMSO wells; GFP response vs DMSO, % at 10 µM; hit rate 0.02% among 320,000; AID 2066;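 active = GFP response relative to DMSO above a set limit, near screen average plus 3 SD, cut at about 150% in these data; inconclusive = fewer than 70 cells counted for the yeast strain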;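 also: median GFP channel fluorescence of the gated AGP1 strain per well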
MEP2-GFP yeast: yeast TOR pathway MEP2-GFP modulation. S. cerevisiae MEP2-GFP strain, flow cytometry GFP, 3 h; 100% = DMSO control level. AID 2016. GFP response vs DMSO, % at 10 µM. hit rate 0.51% among 330,000;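 active = GFP response versus DMSO above a set limit, roughly screen mean plus 3 SD, cut at about 180% in these data; inconclusive = fewer than 70 cells counted for a yeast strain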;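 also: median GFP fluorescence of the barcode-gated MEP2-GFP cells per well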
RPL19A-GFP yeast: alters RPL19A-GFP fluorescence in TOR pathway yeast screen; S. cerevisiae RPL19A-GFP strain, flow cytometry, 3 h; stronger effect = lower value; percent response vs DMSO, % at 10 µM; hit rate 0.3% among 330,000; AID 2025;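 active = percent response vs DMSO below 50%; inconclusive = fewer than 70 events counted for the yeast strain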;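 also: median channel GFP fluorescence of the barcoded RPL19A-GFP strain; ratio of sample median GFP to plate DMSO average so 100% = DMSO; lower means less RPL19A-GFP as with rapamycin TOR inhibition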
CIT2 TOR yeast: alters CIT2-GFP fluorescence in TOR pathway yeast screen | hit rate 0.065% among 320,000 | S. cerevisiae CIT2-GFP strain, flow cytometry, 3 h; 100 means same as DMSO wells | AID 2029 | GFP response vs DMSO, % at 10 µM;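 active = GFP response relative to DMSO above a set limit, near the screen mean plus 3 SD, cut at about 150% in these data; inconclusive = Fewer than 70 cells measured for a yeast strain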;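 also: ratio of well median GFP fluorescence to mean of DMSO wells on the plate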
VLA-4 inh: inhibition in a human VLA-4 binding assay; P13612; VLA-4 expressing cells, ligand binding flow cytometry; inhibition, % (about 7 µM as worked out from the volumes in the protocol); hit rate 0.2% among 330,000; AID 2557; in the data active = inhibition above about 50%
LAP4 TOR yeast: yeast TOR pathway LAP4-GFP modulation; hit rate 0.34% among 320,000; GFP response vs DMSO, % at 10 µM; S. cerevisiae LAP4-GFP multiplex, flow cytometry GFP, 3 h; median GFP as percent of DMSO wells; AID 2023;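 active = GFP response vs DMSO above a set limit, about the screen mean plus 3 SD, cut at about 150% in these data; inconclusive = under 70 cell events counted for the yeast strain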
Starred values were filed as active, the others as inactive; ? = inconclusive; nt = no result shown; ! = not active in a repeat; [ ] = remark or other dose.

SMILES	AGP1-GFP MLPCN	MEP2-GFP yeast	RPL19A-GFP yeast	CIT2 TOR yeast	VLA-4 inh	LAP4 TOR yeast
Cc1cccc(N2C(=O)/C(=C/c3ccc(CN(CCC#N)S(C)(=O)=O)o3)C(=O)NC2=S)c1	108	104	102	107	0	100
CNC(=O)Nc1ccc(C(=O)N/N=C\C23CC[C@@H](O)CC2(O)CC[C@@H]2[C@@H]3CCC3(C)C(C4=CC(=O)OC4)CCC23O)cc1 (stereo partly drawn)	19	200*[may fluoresce violet]	45*[may fluoresce violet]	?	11	92
CC(=O)Nc1ccccc1C(=O)OCc1cccc(F)c1	95	100	108	108	56*	99
O=c1c2ccccc2nc(-c2ccccc2)n1-c1ccccc1	96	88	98	96	-3	100
Nc1c(C(=O)NCC2CCCO2)c2nc3ccccc3nc2n1Cc1ccco1 (stereo not drawn)	18	518*[may fluoresce violet]	97	?	-8	99
CC1(C)CC(N(CCc2ccccc2)Cc2ccccc2)CCO1 (stereo not drawn)	108	107	102	102	6	111
CCCC(=O)c1ccc(CP(=O)(OCC)OCC)o1	nt	310*[may fluoresce violet]	36*[may fluoresce violet]	nt	0	nt
C#CCOc1cc(C2C3=C(COC3=O)Nc3cc4c(cc32)OCO4)ccc1OC (stereo not drawn)	103	172	108	164*	12	123
Oc1ccc2c3c1O[C@H]1c4[nH]c5ccccc5c4C[C@@]4(O)[C@@H](C2)N(CC2CC2)CC[C@]314	89	99	98	85	7	102
COc1ccc2c(c1OC)CN1CCc3cc4c(cc3[C@H]1C2)OCO4	97	91	98	99	0	91
OCc1cnc[nH]1	92	90	103	93	49	105
O=c1ccc2cc(OC3O[C@H](CO)[C@@H](O)[C@H](O)[C@H]3O)c(O)cc2o1 (stereo partly drawn)	?	208*[may fluoresce violet]	41*[may fluoresce violet]	?	12	94
COc1ccc(/C=N\N=C(N)N)cc1	95	88	91	97	16	93
O=c1c2ccccc2nc(-c2ccccc2)n1-c1cccc(O)c1	107	103	98	98	17	104
COc1ccc(CCNCc2ccccc2)cc1	?	230*[may fluoresce violet]	60	?	8	67
CC(C)=CCN1CC[C@@]2(C)c3cc(O)ccc3CC1C2C (stereo partly drawn)	89	93	90	85	-17	93
O=c1c2ccccc2nc(-c2ccccc2)n1-c1cccnc1	?	254*[may fluoresce violet]	19*[may fluoresce violet]	?	-11	92
Oc1cccc(/C=N/NP(=S)(c2ccccc2)c2ccccc2)c1	101	104	100	101	-4	102
N=Cc1c(O)n(-c2ccccc2)c(=O)n(-c2ccccc2)c1=O	17	216*[may fluoresce violet]	81	?	12	94
O=c1[nH]c(=S)n(-c2ccccc2)c(O)c1/C=N/N1CCOCC1	110	153	124	151*	-16	119
COC(=O)C1=C(c2cccc(OC)c2OC)C[C@@H]2CC[C@H]1N2C(=O)NC1CC1	98	104	100	95	25	92
COc1cccc(-n2c(O)c(C=NCCN3CCOCC3)c(=O)[nH]c2=O)c1	101	105	100	105	6	103
O=c1c2ccccc2[se]n1-c1ccccc1	?	157	39*[may fluoresce violet]	?	-1	?
O=C1CC[C@@]2(O)[C@H]3Cc4ccc(O)c5c4[C@@]2(CCN3CC2CC2)[C@H]1O5	117	144	84	102	42	155*
Cc1ccc(-n2c(C)cc(/C=C3/C(=O)NC(=O)N(C)C3=O)c2C)cc1	18	281*[may fluoresce violet]	29*[may fluoresce violet]	?	5	67
SMILES	AGP1-GFP MLPCN	MEP2-GFP yeast	RPL19A-GFP yeast	CIT2 TOR yeast	VLA-4 inh	LAP4 TOR yeast
C[C@]12CCC(=O)C(O)=C1CC[C@@H]1[C@@H]2CC[C@]2(C)C(=O)CC[C@@H]12	80	90	?	78	34	454*[may fluoresce red]
Cc1c(CC(=O)N2C[C@H]3C[C@@H](C2)c2cccc(=O)n2C3)c(=O)oc2cc(O)c(Cl)cc12	28	185*[may fluoresce violet]	16*[may fluoresce violet]	?	-26	92
O=C(NC1CC2CCCC(C1)N2)c1ccccc1 (stereo not drawn)	93	102	98	100	2	87
Cc1ccc(N2C(=O)/C(=C/c3ccc(CN(CCC#N)S(C)(=O)=O)o3)C(=O)NC2=S)cc1C	23	198*[may fluoresce violet]	64	?	-8	97
Cn1c(O)c(C=NCCN2CCOCC2)c(=O)[nH]c1=S	88	98	99	100	5	107
Cc1cc(C)n(CCOC(=O)C2C(C=C(Cl)Cl)C2(C)C)n1 (stereo not drawn)	99	109	96	89	-4	101
Cc1ccc(-c2nc3ccccc3c(=O)n2-c2cccnc2)cc1	92	96	97	91	0	101
FC(F)(F)c1ccccc1NC1=NCCCS1	?	255*[may fluoresce violet]	33*[may fluoresce violet]	?	1	63
COC(=O)C1=CO[C@@H](C)[C@H]2CN3CC[C@]4(C(=O)Nc5ccccc54)[C@@H]3C[C@H]12	104	113	95	98	3	108
Cc1ccc(N2C(=O)NC(=O)/C(=C\c3cc(C)n(-c4ccc(C(=O)O)cc4)c3C)C2=O)cc1	100	100	101	104	-16	91
CC[C@@H]1C(=O)OC[C@@H]1Cc1cncn1C	?	404*![may fluoresce violet]	43*![may fluoresce violet]	?	12	107
NC(N)=N/N=C/c1ccc(N(c2ccccc2)c2ccccc2)cc1	?	209*[may fluoresce violet]	56	?	7	81
CCN(CC)c1ccc(C=C2C(=O)NC(=S)NC2=O)cc1	92	98	89	68	-5	212*
CC1=[N+]([O-])C2(N)CCc3nonc3C2(O)C1 (stereo not drawn)	105	104	99	103	-4	97
CN1C(=O)NC(=O)/C(=C\C=C\c2ccccc2[N+](=O)[O-])C1=O	107	98	94	90	22	193*
CC(C)c1ccc(NC(=O)N2C[C@H]3C[C@@H](C2)c2cccc(=O)n2C3)cc1	104	102	99	101	7	104
Cc1n[nH]c(C)c1CCN	?	235*[may fluoresce violet]	60	?	-7	66
C=C1C[C@]2(O)[C@@]3(C)CCC(=O)C(C)(C)C3=C(O)C(=O)[C@@]2(C)[C@@H]2C(=O)O[C@@](C)(C(=O)OC)C(=O)[C@@]12C	105	108	100	101	-23	106
CCn1nc(-c2ccccc2)nc2c(=O)n(C)c(=O)nc1-2	111	122	126	61	-3	229*
CCC(C)N1C(=O)/C(=C\c2cnc(N(C)C)nc2)C(=O)NC1=S (stereo not drawn)	94	89	97	80	2	162*
